Experimental data from PubChem BioAssay AID2221 (Broad Institute, 2009).
In all, about 290,000 compounds went through this assay and about 2,200 (0.76%) were called active. The entries come from a sample that favours actives as a whole. Unmarked numbers belong to inactive results. No stated cut-off is given here; in the data, active means inhibition above about 30%; inconclusive means no clear call, values can overlap the other calls; inactive means below that.

Molecular target: Protein RecA (Mycobacterium tuberculosis (strain ATCC 25618 / H37Rv)) (UniProt P9WHJ3)
Sequence (P9WHJ3 whole entry, looked up): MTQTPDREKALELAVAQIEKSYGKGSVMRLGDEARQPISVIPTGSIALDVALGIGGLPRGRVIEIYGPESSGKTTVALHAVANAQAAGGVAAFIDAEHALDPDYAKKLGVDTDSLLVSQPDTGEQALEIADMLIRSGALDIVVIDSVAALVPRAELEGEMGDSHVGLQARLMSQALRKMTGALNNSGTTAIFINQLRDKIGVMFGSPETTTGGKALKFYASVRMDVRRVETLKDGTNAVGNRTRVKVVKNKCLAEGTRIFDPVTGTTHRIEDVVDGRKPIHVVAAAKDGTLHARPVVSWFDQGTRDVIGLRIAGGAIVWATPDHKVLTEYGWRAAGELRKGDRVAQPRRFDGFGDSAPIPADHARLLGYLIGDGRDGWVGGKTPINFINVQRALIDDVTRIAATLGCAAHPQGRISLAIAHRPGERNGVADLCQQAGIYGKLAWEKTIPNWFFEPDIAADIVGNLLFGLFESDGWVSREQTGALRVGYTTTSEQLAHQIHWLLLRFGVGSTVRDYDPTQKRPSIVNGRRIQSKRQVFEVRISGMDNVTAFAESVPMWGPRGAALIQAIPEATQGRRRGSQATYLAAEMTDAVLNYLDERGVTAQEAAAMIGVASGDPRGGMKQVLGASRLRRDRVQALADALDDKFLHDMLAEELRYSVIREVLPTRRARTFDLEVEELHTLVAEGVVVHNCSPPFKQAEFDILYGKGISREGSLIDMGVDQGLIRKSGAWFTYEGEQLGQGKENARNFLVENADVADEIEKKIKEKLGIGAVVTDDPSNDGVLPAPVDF
Test: Mtb RecA intein splicing inhibitors, primary screen, biochemical, fluorescence, HTS (AID 2221);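 further: 0% = vehicle wells and 100% = reference inhibitor control wells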
Conditions: cell-free RecA intein splicing, active compounds read high, concentration not given here

Compound	inhibition
CCOC(=O)c1c(C)nc(-c2ccccc2)nc1NC(=O)C(C)C	-0.631%
CCN(CC)c1ccc([N+](=O)[O-])c2cccnc12	14.5%
Cc1ccc(-c2noc(C3CCCN(C(=O)c4cccc(Cl)c4)C3)n2)o1 (centres undefined)	1.61%
O=C(NCCc1ccccc1)Oc1ccc(Cl)cc1	6.61%
CCOc1ccc(NC(=O)C2CCN(C(=O)N3CCOc4ccccc43)CC2)cc1	2.39%
Cc1cccc(OCc2ccc(C(=O)Nc3ccc(F)cc3)cc2)c1	-2.68%
COc1ccc(N(CC(=O)NCC2CCCO2)C(=O)CCC(=O)Nc2nccs2)c(OC)c1 (centres undefined)	1.28%
O=C(NC1CCc2ccccc21)C12CN(Cc3ccccc3)CC1C(c1cccc([N+](=O)[O-])c1)=NO2 (centres undefined)	8.13%
COc1ccccc1NC(=O)/C=C/C(=O)O	-1.49%
CCOC(=O)c1sc(NC(=O)CCN2CCOCC2)c(C(=O)OCC)c1C	2.17%
COc1ccc(-c2cc(C(F)(F)F)nc(NCc3cccnc3)n2)cc1	-1.1%
Brc1ccc(-c2n(-c3ccccn3)c3ccccc3[n+]2-c2ccccn2)cc1	6.87%
O=C(CCc1nnc(CCCCc2ccccc2)o1)NC(c1cccnc1)C(F)(F)F (centres undefined)	-3.54%
COCC(C)OC(=O)c1c(N)n(CCCN2CCOCC2)c2nc3ccccc3nc12 (centres undefined)	-97.2%
CC(=O)c1ccc(NC(=O)c2ccc3c(Cl)c4c(nc3c2)CCCC4)cc1	-0.115%
O=C(Cc1ccccc1F)NC1CCSc2ccccc21 (centres undefined)	-0.276%
O=c1oc2ccccc2c(NC2CCCCC2)c1NS(=O)(=O)c1ccc(Cl)cc1	-0.796%
Cc1ccc(OCc2nc3ccccc3n2C)cc1	1.88%
Cc1onc(-c2c(Cl)cccc2Cl)c1C(=O)NNC(=O)c1c(-c2c(Cl)cccc2Cl)noc1C	0.133%
CN1c2ccc(C=O)c3c(C=O)ccc(c23)N(C)C1(C)C	63.9% (active)
NC(=O)CC[C@@H]1NC(=O)[C@H](CO)NC(=O)c2cc([N+](=O)[O-])cc(I)c2NCC[C@@H](C(N)=O)NC1=O	30.3% (active)
O=C1c2oc3ccc(Br)cc3c(=O)c2C(c2cccc(F)c2)N1CCO (centres undefined)	1.67%
O=c1oc2ccccc2cc1-c1csc(Nc2ccc(O)cc2)n1	-3.92%
Cc1nn(-c2ccc([N+](=O)[O-])cc2)c(N)c1-c1ccccc1	0.233%

Compound	inhibition
CC1=NN(c2ccccc2)C(=O)C1C(=O)c1ccc([N+](=O)[O-])cc1 (centres undefined)	5.51%
CCCCCCCCCCOC(=O)Cn1c(COc2cccc(OC)c2)[n+](C)c2ccccc21	51.1% (active)
CCC(c1nnnn1Cc1ccco1)N(CCc1ccccc1)Cc1cc2ccc(OC)cc2[nH]c1=O (centres undefined)	16.5%
Cc1cc(C)n2nc(C(=O)NC(C)(C)C)nc2n1	-3.67%
CC(=O)N1CC(=O)N(CC(=O)Nc2ccc(Br)cc2)C1=S	-3.4%
CC(=O)c1cccc(NC(=O)C2COc3ccccc3O2)c1 (centres undefined)	0.944%
O=C1C(=O)N(CC2COc3ccccc3O2)c2ccccc21 (centres undefined)	6.05%
COc1ccc(-c2cc(C(F)(F)F)nc(S(C)(=O)=O)n2)cc1OC	42% (active)
NNC(=O)C1CC(O)CN1S(=O)(=O)c1ccc(Cl)cc1 (centres undefined)	0.0391%
COc1ccc(C(CCN(Cc2ccc(OC)c(OC)c2)C(=O)CCl)c2ccccc2)cc1 (centres undefined)	77.7% (active)
CCOC(=O)c1ccccc1C(=O)N1CCOCCOCCOCC1	0.452%
Cc1cccc(NC(=S)Nc2ccc3cn[nH]c3c2)c1	3.44%
COC(=O)c1nc(NC(=O)c2ccc(C(C)(C)C)cc2)n[nH]1	32.8% (active)
Cc1cc(C(=O)CCl)c(C)n1CC1COc2ccccc2O1 (centres undefined)	40.6% (active)
CC1(N2CCOCC2)CC2(O)C(=[N+]1[O-])CCc1nonc12 (centres undefined)	59.8% (active)
O=C(c1[nH]ncc1-c1ccc(Cl)cc1)C1CO1 (centres undefined)	33% (active)
Cc1ccsc1/C=N/NC(=O)Cc1cc(=O)[nH][nH]1	93.6% (active)
Cc1nc(-c2ccccc2)sc1C1(C)CC(c2cccnc2)=NO1 (centres undefined)	1.29%
O=[N+]([O-])c1ccc2nc(-c3ccccn3)[nH]c2c1	0.606%
CC1=NN(c2cccc(Cl)c2)C(=O)C12CC(C)=C(C)CS2 (centres undefined)	31.7% (active)
Cc1nn(-c2ccccc2)c(C)c1NC(=O)COC(=O)c1cc(Cl)ccc1O	0.496%
CC(OC(=O)CNC(=O)c1cccc(F)c1)C(=O)NC1CCCCC1C (centres undefined)	-0.912%
Cc1cc(C)nc(SCc2nnc(SCC(=O)OC3CCCCC3)o2)n1	0.246%
Cc1ccc(C)c(NC(CC(=O)c2ccccc2)C(=O)OCC(=O)c2cccs2)c1 (centres undefined)	-3.12%

Compound	inhibition
CC1(C)CC(=O)c2cnc3nc4ccccc4n3c2C1	-0.669%
C=CCOC(=O)C1=C(C)OC(N)=C(C#N)C1c1ccc(F)cc1 (centres undefined)	5.83%
CCCCC(O)(CCCC)C(=O)NN(C(=O)CCl)c1ccccc1	42.8% (active)
CC(C)Oc1ccc(CCC(=O)NNC(=S)NCc2ccccc2)cc1	0.193%
CCOCC(=O)NCc1ccc2c(c1)cc(C)n2C	30.1% (active)
Cc1ccc(OCCCn2c(=O)oc3ccccc32)cc1	2.53%
O=C(COc1ccc(Cl)cc1Cl)NCCCNC(=O)c1cnccn1	1.17%
O=C(CCN1C(=O)/C(=C/c2cccs2)SC1=S)NNC(=O)c1cccc(O)c1	-2.74%
CCCc1[nH]nc2c1C(c1ccc(Br)s1)C(C#N)=C(N)O2 (centres undefined)	56% (active)
O=C(COc1coc(CN2CCN(c3ccccc3F)CC2)cc1=O)N1CCc2ccccc21	-2.58%
CC(=O)Oc1ccc(N(C(C)=O)S(=O)(=O)c2ccc3ccccc3c2)cc1Br	36.3% (active)
Cc1ccc(-n2c(=O)cc(N3CCN(Cc4ccccc4)CC3)[nH]c2=O)cc1	-1.51%
Cn1c2c(c(=O)n(C)c1=O)C(c1cccc(F)c1)C(C#N)=C(N)O2 (centres undefined)	-1.55%
O=C(CCCN1C(=O)/C(=C\c2ccccc2)SC1=S)Nc1ccccc1O	-1.47%
COc1cccc(CN(C)C(=O)CC23CC4CC(CC(C4)C2)C3)c1OC	9.37%
CCOc1ccc(C(CC(=O)O)NC(=O)Cc2ccccc2)cc1OC (centres undefined)	-1.09%
CCN(CC)c1ccc2cc(C(N)=O)/c(=N\NC(=O)c3ccncc3)oc2c1	-24.7%
CCc1cc(CNC(=O)CC2C(=O)NCCN2Cc2ccccc2C(F)(F)F)on1 (centres undefined)	-0.415%
Cc1cc(Cl)nc(NC(=O)Nc2cccc(Cl)c2)n1	-0.873%
CC1=NN(Cc2ccccc2)C(=O)/C1=C/c1ccc(N(C)C)cc1	42.9% (active)
O=[N+]([O-])c1c(NCCO)cc(Sc2nc3ccccc3s2)c2nonc12	94.4% (active)
Oc1ccc(N=Cc2sc3ccccc3c2Cl)cc1	34.2% (active)
COc1ccc(N2CCN(C(C)=C3C(=O)c4ccccc4C3=O)CC2)cc1	-1.11%
COc1ccc(C2C(C#N)=C(N)Oc3cc(N)ccc32)cc1OC (centres undefined)	-13.5%

Compound	inhibition
CC(C)(C)OC(=O)c1c(N)n(CCCN2CCCC2=O)c2nc3ccccc3nc12	-350%
COC(=O)C1=C(Nc2ccc(C)cc2)C=C(C)C(C(=O)OC)C1c1ccc(F)cc1 (centres undefined)	-4.47%
S=c1[nH]nc(-c2ccc(Cl)cc2)n1CC1CCCO1 (centres undefined)	-1.85%
Cc1cc(Nc2cccc(C)c2C)n2ncnc2n1	0.489%
CCOC(=O)C1=C(C)OC(N)=C(C#N)C1c1cncc(-c2ccc(F)cc2)c1 (centres undefined)	2.26%
COc1ccc(CN(C)C(=O)CC(c2ccccc2)c2ccccc2)cc1	12%
Cc1ccc(CC2CC(=O)N(c3nc(C)cc(C)n3)C2=O)cc1 (centres undefined)	-1.07%
COc1ccccc1CN1CCCC(N2CCN(c3ccc(F)cc3)CC2)C1 (centres undefined)	1.51%
CCN(CC)CCNC(=O)c1sc2ncn(CC(=O)Nc3ccc(C)c(Cl)c3)c(=O)c2c1C	-0.641%
CC(C)(C)C1CCC(C(=O)NCC(c2cccs2)N2CCOCC2)CC1 (centres undefined)	4.62%
CCOc1ccc(N2CC(C(=O)N/N=C/c3sccc3C)CC2=O)cc1 (centres undefined)	-0.809%
S=c1nccc(-c2cc(Cl)sc2Cl)[nH]1	2.58%
COc1ccc(-n2nnnc2CNC(=O)c2ccc3ccccc3c2)cc1	-1.28%
COc1ccc2cc1Oc1ccc(cc1)C[C@H]1c3cc(c(OC)cc3CCN1C)Oc1c(O)c(OC)cc3c1[C@H](C2)N(C)CC3	-4.49%
O=C(Cc1cc(=O)[nH][nH]1)N/N=C/c1ccccc1[N+](=O)[O-]	86.9% (active)
CC(C)(C)n1nc(Cc2cccc3ccccc23)c(C#N)c1N	4.34%
COc1ccc(-c2nnc(SCC(=O)Nc3cccnc3Cl)n2C)cc1	-0.381%
O=C(Cc1ccccc1)Nc1ccc(C(=O)Nc2ccccc2C(=O)O)cc1	0.81%
O=C(Nc1n[nH]c(C(F)(F)F)n1)c1cccs1	51.9% (active)
COc1ccc(-c2[nH]nc3c2C(c2ccncc2)C(C#N)=C(N)O3)cc1 (centres undefined)	69.7% (active)
C=CCn1c(SCC(=O)NCC2CCCO2)nc2sc(C)c(C)c2c1=O (centres undefined)	0.158%
CCOC(=O)c1ccc(NC(=O)c2cc(=O)[nH]c3ccccc23)cc1	-5.09%
